The structures appear in SMILES notation. The campaign covered roughly 190,000 compounds. About 4,100 (2.2%) were called active. This is one part of a sample in which actives are shown more often than they occur. Values without a mark were called inactive.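 How the source made its calls: active means thallium flux slope and its plate-corrected score both differing from the plate sample mean at a set confidence after two filtering rounds, in either direction; inactive means the rest.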

The text below walks through data of PubChem BioAssay AID1456 (Vanderbilt High Throughput Screening Facility, 2008).

Chain of Solute carrier family 12 member 5 (Homo sapiens) (Q9H2X9 whole entry, looked up): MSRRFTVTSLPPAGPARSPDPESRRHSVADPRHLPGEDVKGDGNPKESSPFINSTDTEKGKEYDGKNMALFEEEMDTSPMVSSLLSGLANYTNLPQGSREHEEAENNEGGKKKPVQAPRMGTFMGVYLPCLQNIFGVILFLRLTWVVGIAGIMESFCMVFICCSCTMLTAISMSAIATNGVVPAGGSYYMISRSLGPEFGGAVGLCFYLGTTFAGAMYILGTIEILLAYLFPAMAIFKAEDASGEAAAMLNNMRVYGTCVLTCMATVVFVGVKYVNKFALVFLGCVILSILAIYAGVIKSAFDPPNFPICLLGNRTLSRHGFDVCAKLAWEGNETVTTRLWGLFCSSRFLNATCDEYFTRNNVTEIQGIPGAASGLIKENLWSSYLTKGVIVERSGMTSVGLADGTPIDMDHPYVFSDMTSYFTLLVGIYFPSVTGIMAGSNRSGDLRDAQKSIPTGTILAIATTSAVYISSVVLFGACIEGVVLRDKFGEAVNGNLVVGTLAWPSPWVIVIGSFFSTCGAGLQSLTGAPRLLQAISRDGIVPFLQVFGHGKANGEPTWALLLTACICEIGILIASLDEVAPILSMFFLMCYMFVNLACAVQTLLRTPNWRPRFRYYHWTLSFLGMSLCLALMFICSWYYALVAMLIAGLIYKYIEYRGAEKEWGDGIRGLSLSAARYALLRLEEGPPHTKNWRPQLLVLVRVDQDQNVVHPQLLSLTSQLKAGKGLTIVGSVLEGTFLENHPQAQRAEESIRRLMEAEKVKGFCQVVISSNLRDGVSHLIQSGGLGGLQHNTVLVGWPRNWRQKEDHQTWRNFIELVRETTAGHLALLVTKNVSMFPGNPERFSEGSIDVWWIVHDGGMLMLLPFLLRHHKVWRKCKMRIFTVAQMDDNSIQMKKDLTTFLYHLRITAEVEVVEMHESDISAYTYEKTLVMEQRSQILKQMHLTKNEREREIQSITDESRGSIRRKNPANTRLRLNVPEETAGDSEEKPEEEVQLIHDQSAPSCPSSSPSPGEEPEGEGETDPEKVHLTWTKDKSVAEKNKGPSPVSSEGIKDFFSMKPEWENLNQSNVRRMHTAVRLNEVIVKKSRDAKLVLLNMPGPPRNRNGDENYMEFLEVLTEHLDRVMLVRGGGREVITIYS

The test addresses Solute carrier family 12 member 5 (Homo sapiens) (UniProt Q9H2X9). The experiment in a line: modulation of human KCC2 ion transport – cell-based, HEK293 KCC2, FluoZin-2 fluorescence, MLSMR, primary screen (AID 1456).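 Further: slope of fluorescence scaled to starting intensity during 10 to 20 s after thallium.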 The note with it: KCC2 cells, thallium flux FluoZin-2 fluorescence; at 10 µM.
On to `O=C(C1CCN(c2nnc(-n3cccc3)s2)CC1)N1CCc2ccccc2C1`, for which the B-score of Tl+ flux slope (higher = more flux/activation; lower = inhibition) is -3.67 (active).

As for `CC(=O)c1sc(NC(=O)CCCOc2ccccc2C)nc1C`, the B-score of Tl+ flux slope (higher = more flux/activation; lower = inhibition) is 0.355. The result for `COCCNc1nc(-c2ccccc2)nc2c1oc1ccccc12` reads 0.0873; that for `CSc1nc(-c2ccco2)nn1C(=O)c1ccccc1Cl`, -1.08. The result for `Cc1csc(NC(=S)Nc2cccc(Cl)c2)n1` reads 63.6 (active); that for `COc1ccc(N2C(=O)c3ccccc3NC2c2ccc(OC)c(CN3CCOCC3)c2)cc1` (configuration not stated), -0.152; that for `CN(C)CCn1c(=S)[nH]c2ccc(Cl)cc2c1=O`, 4.34 (active). `COc1ccc(/C=C/C(=O)c2cc(Br)ccc(=O)c2O)cc1`: the B-score of Tl+ flux slope (higher = more flux/activation; lower = inhibition) was 22.3 (active). The result for `O=C(CSc1nnc(-c2cccs2)n1Cc1ccco1)c1ccc2c(c1)OCO2` reads -2.4. For the molecule `Cc1ccc(C)c(SCc2nc3sc(C(=O)O)c(C)c3c(=O)[nH]2)c1`, the B-score of Tl+ flux slope (higher = more flux/activation; lower = inhibition) is 0.00809.

Consider `CC(=O)Nc1ccc(S(=O)(=O)NC2(C(F)(F)F)C(=O)NC(C)=C2C#N)cc1` (configuration not stated), for which the B-score of Tl+ flux slope (higher = more flux/activation; lower = inhibition) was -0.983. Next, `CCOc1ccc2[nH]c(=O)c(CN(Cc3nnnn3Cc3ccccc3)CC3CCCO3)cc2c1` (configuration not stated): 0.154; `Cc1ccc2cc(/C=N/NC(=O)[C@@H]3CCCN3)c(Cl)nc2c1`: 0.721; `O=C(CC(c1ccccc1)c1cc(Cl)ccc1O)NCCN1CCOCC1` (configuration not stated): -0.0272.

Regarding `O=C(CCCOc1ccc(Cl)cc1Cl)NNC(=O)C1CCC1`, the B-score of Tl+ flux slope (higher = more flux/activation; lower = inhibition) was -0.669.

Regarding `COc1cccc(-c2nnc(NC(=O)c3ccc(S(=O)(=O)N(CC(C)C)CC(C)C)cc3)o2)c1`, the B-score of Tl+ flux slope (higher = more flux/activation; lower = inhibition) is 18.6 (active). The result for `COc1cccc(NC(=O)C(Sc2nnnn2C)c2ccccc2)c1` (configuration not stated) reads -0.113; that for `CCOC(=O)C1CCN(c2c(Nc3cc(C)cc(C)c3)c(=O)c2=O)CC1`, 0.776; that for `CC(=O)NC(=S)NNC(=O)c1ccc(Br)cc1`, 5.47 (active). The result for `COc1ccc(CCN2C(=O)N(c3ccc(OC)cc3)C(=O)C2CC(=O)Nc2ccc(OC)cc2)cc1` (configuration not stated) reads 0.0027; that for `CCOC(=O)c1cn(CC)c2cc(F)c(F)cc2c1=O`, -0.139; that for `COc1ccc(C2CC(c3ccc(Cl)cc3Cl)Nc3nc(N)nn32)cc1OC` (configuration not stated), 1.07. The result for `CCCCCC(=O)Nc1ccc(C(=O)N/N=C/c2ccc([N+](=O)[O-])cc2)cc1` reads -0.55; that for `Cc1nc2cc(NC(=O)Nc3cccc(F)c3)ccc2n1C`, 0.703; that for `Cc1ccc(OCC(=O)N2CCN(C(=O)c3cccnc3)CC2)cc1`, 2.71 (active).

Take `CCc1c(SCCC(=O)O)nc2ccccc2c1C`: the B-score of Tl+ flux slope (higher = more flux/activation; lower = inhibition) is 3.44 (active). The result for `COc1ccc(-n2cnnc2SCC(=O)Nc2cccc([N+](=O)[O-])c2)cc1` reads 0.774. `COC(=O)CNC(=O)c1ccccc1[N+](=O)[O-]`: the B-score of Tl+ flux slope (higher = more flux/activation; lower = inhibition) is 0.532. `COc1cccc2sc(Nc3nc(C)c(C(C)=O)s3)nc12`: the B-score of Tl+ flux slope (higher = more flux/activation; lower = inhibition) is 16.2 (active). Next, `O=C(OCN1C(=O)c2ccccc2C1=O)/C(=C\c1ccco1)NC(=O)c1ccccc1`: 0.982. With `CC1CCCCN1S(=O)(=O)c1ccc(S(=O)(=O)N(CC(=O)Nc2ccccc2)Cc2cccs2)cc1` (configuration not stated), the B-score of Tl+ flux slope (higher = more flux/activation; lower = inhibition) was 0.0298. Next, `O=C(Nc1ccn(Cc2ccccc2)n1)c1n[nH]c([N+](=O)[O-])c1Cl`: -5.21; `CC(C)CNC(=S)NC(=O)c1ccc(Cl)cc1`: 33 (active). The result for `O=C(CCCn1c(SCC(=O)c2ccccc2)nc2ccccc2c1=O)NCC1CCCO1` (configuration not stated) reads -0.113. Next, `COc1ccc(Cl)cc1C(=O)NNC(=O)c1nc2nc(C)cc(C)n2n1`: -1.53.

Regarding `O=C(NCC(c1cccs1)N1CCOCC1)c1cc(-c2ccccn2)nc2ccccc12` (configuration not stated), the B-score of Tl+ flux slope (higher = more flux/activation; lower = inhibition) was -0.17. For the molecule `COC(=O)CNc1nc(Cl)nc(N2CCC(C)CC2)n1`, the B-score of Tl+ flux slope (higher = more flux/activation; lower = inhibition) is 0.436. Next, `O=C(CCCN1C(=O)/C(=C\c2ccccc2)SC1=S)Nc1ccccc1O`: 0.281; `COc1ccc(C(=O)N/N=C(\C)CC(=O)Nc2ccc(Cl)cn2)cc1`: -0.466; `CCOCC(=O)Nc1sc2c(c1C(=O)OCC)CCCC2`: 0.549. The result for `NC(=O)N/N=C\c1cccs1` reads 0.148. The result for `Cc1[nH]n(-c2ccccc2)c(=O)c1N=Nc1ccccc1C(=O)N1CCCCC1` reads 5.68 (active); that for `O=C(CNC(=O)c1ccc(-c2ccccc2)cc1)OCc1ccc(Cl)cc1`, 0.889.

As for `O=C(Nc1nnc(Cc2ccc(Cl)cc2)s1)c1ccncc1`, the B-score of Tl+ flux slope (higher = more flux/activation; lower = inhibition) was -2.1. The result for `O=C(NC(CC(=O)N1CCN(c2ccccc2)CC1)c1ccccc1)c1ccccc1Cl` (configuration not stated) reads -2.77 (active); that for `Cc1cccc(C2C3=C(CCCC3=O)N=C3c4ccccc4C(=O)C32)c1` (configuration not stated), 1.41. The result for `S=C(NN=C1CCN(Cc2ccccc2)CC1)NC1CCCCC1` reads -3.5 (active).

In the case of `Cc1cc(-c2csc(N)n2)c(C)n1Cc1ccccc1`, the B-score of Tl+ flux slope (higher = more flux/activation; lower = inhibition) was 1.01. Turning to `CC(C)=NN1C(=O)c2ccccc2NC1(C)C`, the B-score of Tl+ flux slope (higher = more flux/activation; lower = inhibition) was 0.347.

As to `COc1cc(NC(=O)c2ccc(CNc3c(N4CCCC4)c(=O)c3=O)cc2)cc(OC)c1OC`, the B-score of Tl+ flux slope (higher = more flux/activation; lower = inhibition) was 0.127.

As to `COC(=O)c1cccc(NS(C)(=O)=O)c1`, the B-score of Tl+ flux slope (higher = more flux/activation; lower = inhibition) was 0.136. In the case of `CC(=O)NC(=S)Nc1ccc(NC(=S)NC(=O)c2ccc([N+](=O)[O-])cc2)cc1`, the B-score of Tl+ flux slope (higher = more flux/activation; lower = inhibition) is 0.484. Turning to `Cc1ccc(/C=N/NC(=O)CNC(=O)COc2ccccc2)o1`, the B-score of Tl+ flux slope (higher = more flux/activation; lower = inhibition) is 1.42. The result for `COc1ccccc1OCc1nc2ccccc2s1` reads -1.36. In the case of `COc1ccc(CCN2C(=O)CC(N3CCC(C(N)=O)CC3)C2=O)cc1OC` (configuration not stated), the B-score of Tl+ flux slope (higher = more flux/activation; lower = inhibition) was 0.129. The result for `Cc1cccc(C(=O)NC(=S)N2CCN(c3ccc([N+](=O)[O-])cc3)CC2)c1` reads 1.26; that for `COc1ccc([N+](=O)[O-])cc1NC(=O)CCc1ccccc1`, -1.49; that for `COc1cccc(NC(=S)NCc2ccccn2)c1`, -0.247. The result for `Cc1cccc(NC(=O)Nc2nnc(-c3ccccc3)o2)c1` reads 2.01; that for `O=C1/C(=C/c2cccs2)SC(=S)N1C1CCS(=O)(=O)C1` (configuration not stated), -0.225. For `O=C1/C(=C/c2ccc3c(c2)OCO3)CCC/C1=C\c1ccc2c(c1)OCO2`, the B-score of Tl+ flux slope (higher = more flux/activation; lower = inhibition) was 0.12.

On to `CN(CC(O)COc1ccc(S(=O)(=O)N2CCOCC2)cc1Cl)C1CCCCC1` (configuration not stated), for which the B-score of Tl+ flux slope (higher = more flux/activation; lower = inhibition) is 0.0176.
